Measurements reported in PubChem BioAssay (NCATS).
Results filed as inconclusive are left out. Active and inactive are the calls of the source. Calls follow the shape of the dose curve; as a rule, active = well fitted inhibition curve with a large enough effect; inconclusive = small, poorly fitted or top-dose-only effect; inactive = flat fitted curve, though single readings scatter.

target: Calcium and integrin-binding protein 1 (Homo sapiens) (UniProt Q99828); test: Primary qHTS for Identification of Calcium Integrin Binding Protein 1 (CIB1) Competitor (AID 1508620); settings: CIB1-GST / FITC-alphaIIb peptide fluorescence polarization; series mostly up to 114 µM; activity change, negative = inhibition: at the top concentration; also: top concentration of the series differs between compounds
How it was run: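 Fluorescence polarization competition: GST-tagged CIB1 (1 uM final) preincubated with compound 15 min at room temperature, then FITC-labelled alphaIIb peptide (100 nM final) added. After 15 min at room temperature, polarization read at Ex 480/Em 540.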
% is scaled to controls: 0 for no effect and ±100 for the full control effect.

Chain of Calcium and integrin-binding protein 1 (Homo sapiens) (Q99828 whole entry, looked up): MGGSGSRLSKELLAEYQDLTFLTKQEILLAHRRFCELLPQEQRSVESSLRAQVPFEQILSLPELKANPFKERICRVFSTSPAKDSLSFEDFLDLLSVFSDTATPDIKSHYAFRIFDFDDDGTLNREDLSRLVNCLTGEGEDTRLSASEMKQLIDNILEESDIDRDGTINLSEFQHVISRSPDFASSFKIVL

Structure (SMILES)	activity change, negative = inhibition	Potency
O=C(Nc1ccc(Oc2ccccc2)cc1)Nc1nnc(-c2ccncc2)s1	1.14% (inactive)	
Cc1noc(C)c1-c1csc(N2CCC(C(N)=O)CC2)n1	3.82% (inactive)	
COc1ccc(OC)c(NC(=O)c2ccccc2OC(C)=O)c1	3.02% (inactive)	
Cc1cc2c(s1)c1cnn(Cc3cc(C(F)(F)F)ccc3F)c(=O)c1n2C	-0.885% (inactive)	
Cc1ccc(OCCn2c(CCNC(=O)c3ccco3)nc3ccccc32)cc1	3.39% (inactive)	
Cn1c2cc(Br)sc2c2cnn(Cc3c(F)cccc3F)c(=O)c21	1.55% (inactive)	
Cc1ccc(CSc2nnc(-c3cccc4ccccc34)o2)cc1	4.97% (inactive)	
c1csc(CNc2ccc(N3CCOCC3)cc2)c1	-5.12% (inactive)	
COc1ccc(C2c3c(N)nc(CCCc4ccccc4)nc3Oc3ccc4ccccc4c32)cc1OC (centres undefined)	6.89% (inactive)	
O=C1c2ccccc2C(=O)c2cc(S(=O)(=O)Nc3cccc4cccnc34)ccc21	-16.6% (inactive)	
CC(=O)c1ccc(-c2csc3ncnc(Sc4nnnn4C)c23)cc1	7.44% (inactive)	
O=C1CCCC2=C1C(c1[nH]ncc1Cl)NC(=NCc1ccccn1)N2 (centres undefined)	-2.52% (inactive)	
COc1ccc(C2c3c(nc(Cc4ccccc4)[nH]c3=O)Oc3ccc4ccccc4c32)cc1OC (centres undefined)	1.52% (inactive)	
Cc1ccc(NS(=O)(=O)c2ccc3c(c2)NC(=O)CO3)cc1C	5.69% (inactive)	
Cc1cc(NC(=O)Nc2nnc(-c3ccncc3)s2)ccc1Br	-1.1% (inactive)	
CN(CC(=O)O)c1ncnc2ccc(-c3ccc4c(c3)OCO4)cc12	-6.89% (inactive)	
COc1cccc(Nc2ccc(N3CCN(C(C)=O)CC3)cc2)c1OC	-0.112% (inactive)	
S=C(NCCCc1cnc[nH]1)NCCN(Cc1ccc(Cl)c(Cl)c1)c1ccc(Br)cn1	-8.2% (inactive)	
FC(F)(F)c1ccccc1-c1nc(NCc2ccc(-c3cccc4ccccc34)cc2)c2ccccc2n1	7.88% (inactive)	
O=S(=O)(c1ccc2c(c1)OCCO2)N1CCN(S(=O)(=O)c2c(F)cccc2F)CC1	-4.79% (inactive)	

Structure (SMILES)	activity change, negative = inhibition	Potency
O=S1(=O)N=C(Oc2cccc(Br)c2)c2ccccc21	-3% (inactive)	
O=c1c2ccccc2nc2sc(Nc3ccc4c(c3)CNC4)nn12	9.1% (inactive)	
O=[N+]([O-])c1cccc(CSc2nc3ncc(Br)cc3[nH]2)c1	0.628% (inactive)	
CCCc1nnc(-c2cnn(C)c2N)n1CCCn1ccnc1	1.17% (inactive)	
CC(=O)N1CCN(c2ccc(NS(=O)(=O)c3ccc4c(c3)CC(=O)N4)cc2)CC1	-18% [at 228 µM] (inactive)	
Cc1ccc(-c2ccc(=O)n(CC(=O)N(C)C(C)c3cccs3)n2)cc1 (centres undefined)	-7.22% (inactive)	
Cc1ccc2nc3sc(C(=O)NCCc4cccnc4)cc3cc2c1	2.34% (inactive)	
N#Cc1ccc(-c2nc(NCc3ccc(-c4ccnc(C(F)(F)F)c4)cc3)c3ccccc3n2)cc1	13.5% (inactive)	
O=[N+]([O-])c1cccc(S(=O)(=O)N2CCN(S(=O)(=O)c3ccc4c(c3)OCCO4)CC2)c1	-4.4% (inactive)	
FC(F)(F)c1ccc(-c2nc(-c3nnc4n3CCCCC4)c(C(F)(F)F)o2)cc1	2.16% (inactive)	
Cc1ccc(S(=O)(=O)Nc2cccc3cccnc23)c([N+](=O)[O-])c1	-0.457% (inactive)	
Cc1ccc(S(=O)(=O)N2CCN(S(=O)(=O)c3ccc4c(c3)OCCO4)CC2)cc1	-4.36% (inactive)	
O=C(Nc1ccc2c(c1)OCCO2)Nc1nnc(-c2ccncc2)s1	-1% (inactive)	
COc1cccc(C2c3c(ncn(-c4cccc(Br)c4)c3=N)Oc3ccc4ccccc4c32)c1 (centres undefined)	3.79% (inactive)	
Cc1ccc(-c2nccc(=O)n2CC(=O)NCCc2ccccc2)cc1	9.6% (inactive)	
O=C(/C=C/c1ccccc1)Nc1cccc(S(=O)(=O)Nc2ccccc2F)c1		inactive
Oc1cc(Nc2ccccc2)cc2cccnc12	-4.53% (inactive)	
COc1ccnc(NCc2ccc(O)c3ncccc23)c1	8.74% (inactive)	
COc1cc(-c2ccc3ncnc(NCc4cccs4)c3c2)cc(OC)c1OC	-3.42% (inactive)	
